Source: PubChem
PLC-gamma1 inh – inhibitors of human phospholipase C gamma1; 370,000 tested, 0.84% active; inhibition, % at 12.2 µM; purified PLC-gamma1, fluorogenic substrate, fluorescence; P19174; in the data active = inhibition above about 9.5%
ADAM17 inh – ADAM17 inhibition, QFRET primary screen | recombinant ADAM17, EDANS/DABCYL FRET peptide cleavage | inhibition, % at 6.95 µM | 370,000 tested, 0.83% active;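 active = inhibition above the mean of compounds lying between control limits plus 3 SD, set per campaign, cut at about 8.5% in these data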;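 note: 0% = DMSO-only wells as the low control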
Target sequence (P78536 215-824 limits assumed): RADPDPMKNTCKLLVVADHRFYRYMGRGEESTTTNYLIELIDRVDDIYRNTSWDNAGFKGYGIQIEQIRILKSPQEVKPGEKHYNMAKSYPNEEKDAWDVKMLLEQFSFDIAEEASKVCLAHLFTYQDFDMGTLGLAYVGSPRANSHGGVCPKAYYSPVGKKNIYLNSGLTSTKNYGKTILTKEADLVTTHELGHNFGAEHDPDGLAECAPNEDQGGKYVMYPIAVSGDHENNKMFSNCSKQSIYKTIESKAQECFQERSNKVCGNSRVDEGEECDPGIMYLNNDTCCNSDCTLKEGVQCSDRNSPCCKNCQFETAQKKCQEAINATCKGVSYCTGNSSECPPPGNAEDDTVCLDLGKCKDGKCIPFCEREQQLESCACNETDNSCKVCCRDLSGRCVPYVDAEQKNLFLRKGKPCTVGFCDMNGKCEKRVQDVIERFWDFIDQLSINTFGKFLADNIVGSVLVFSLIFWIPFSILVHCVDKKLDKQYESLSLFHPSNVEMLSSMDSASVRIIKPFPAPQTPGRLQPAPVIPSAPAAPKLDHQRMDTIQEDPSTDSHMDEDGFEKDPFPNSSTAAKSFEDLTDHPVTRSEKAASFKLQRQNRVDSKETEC
KLK7 zymogen act – activators of human kallikrein-7 zymogen | 370,000 tested, 0.9% active | P49862 | AID 652039 | activation, % at 7 µM | purified proKLK7, EDANS-DABCYL substrate fluorescence; 100% is mature enzyme control, 0% vehicle;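 active = activation above the mean of all tested compounds plus 3 SD, computed per campaign excluding outliers beyond control limits, cut at about 13% in these data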
PLC-beta3 inh – blocks human PLC-beta3 enzyme activity; Purified PLC-beta3, fluorogenic substrate, fluorescence; AID 720704; inhibition, % at 12.2 µM; Q01970; 370,000 tested, 0.18% active; in the data active = inhibition above about 11%;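 note: 0% = median of compound wells on plate and 100% = full blocker control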
ADAM10 inh – ADAM10 inhibition, QFRET primary screen | O14672 | 370,000 tested, 0.62% active | inhibition, % at 7 µM | recombinant ADAM10, EDANS/DABCYL FRET peptide cleavage, 3 h | AID 720582;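 active = inhibition above a per-campaign cutoff equal to the mean of compounds falling between control-based bounds plus 3 SD, cut at about 20% in these data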;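 note: 0% = DMSO wells while the 100% control is not disclosed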
The depositor's hits bear a star; i = inactive. The list is not random: actives were taken first. Their share in the collection is about 2.9%.

SMILES	PLC-gamma1 inh	ADAM17 inh	KLK7 zymogen act	PLC-beta3 inh	ADAM10 inh
Cc1ccc(NC(=O)CN(C)Cc2ccc(Cl)cc2)cc1	1	8.8*	0	-3	7
O=C(NCC1CC1)c1cc2c(c(-c3cccc(-c4ccccc4F)c3)n1)[C@H](CCO)N(C(=O)CC1CC1)C2	1	5	0	2	0
CCCOc1ccc(Cn2c(=O)oc3ccc(C)cc32)cc1OC	6	7	0	13*	9
COc1ccc(NC(=O)CN(C)C(=O)Cc2ccc(-c3ccccc3)cc2)cc1	-5	-2	0	-4	-1
CC1CCCN(Cc2c(O)ccc3c4c(c(=O)oc23)CCCC4)C1 (stereo not drawn)	i	i	101.2*	i	i
COc1ccccc1C(C(=O)c1ccccc1)c1ccc(O)cc1 (stereo not drawn)	2	3	0	0	14
COc1ccccc1/C=C/CN1CCNC(=O)C1CC(=O)NCCc1cnccn1 (stereo not drawn)	-2	-6	0	-10	-4
COc1cccc(-c2nnn(CC(=O)NC3CCCC3)n2)c1OC	0	-5	0	3	-8
CCN(CC)Cc1cc(Nc2c3ccccc3nc3c4ccccc4n(C)c23)cc(CN(CC)CC)c1O	-352	-93	23*	-464	-325
COc1cccc(C(=O)N2CCC(Oc3cccnc3)CC2)c1	1	-3	0	2	-3
COc1cccc(C(=O)N2CCC[C@@H]2C(=O)N2CCC[C@H]2C(=O)NCc2ccncc2)c1	1	3	0	6	2
C=CC[C@@H](CC(=O)N(CCO)Cc1ccccc1)C(=O)N[C@H](COC(=O)[C@@H](CC=C)Cc1ccc(F)cc1)Cc1ccccc1	9	14*	0	3	33*
C#CCCCN([C@H](C(=O)OC)C(C)C)S(=O)(=O)c1ccccc1Br	2	8	1	4	5
Cc1ccc(C(=O)Cn2c(C(=O)O)cc3ccccc32)cc1	-2	-2	0	-8	-1
O=C(CN1CCN(c2ccccc2F)CC1)Nc1ccccc1F	4	-4	0	2	0
O=C(O)Cc1c[nH]c2cccc(O)c12	25*	1	1	10	-3
O=C(c1ccc(C#Cc2ccccc2)cc1)N1CCC(O)CC1	0	-1	0	1	-1
C=CC[C@@H](CC(=O)N(CCO)Cc1ccccc1)C(=O)NC[C@@H](OC(=O)[C@@H](CC=C)Cc1ccc(F)cc1)c1ccccc1	10*	10.0*	0	3	20
CN(C)c1ccc(N=Nc2ccccc2C(=O)OCC(=O)NC2CCCC2)cc1	5	7	1	1	12
O=C(Nc1cccc(S(=O)(=O)Nc2ccc(Cl)cc2)c1)c1ccc(Cl)nc1	5	8	0	-4	31*
COC(=O)c1ccccc1NC(=O)CSc1nc2ccsc2c(=O)n1Cc1ccc(C(=O)O)cc1	-2	-2	0	0	-10
CCc1nc2ccc(C(=O)NCCCN3CCCC3=O)cn2c1N(CC)CCOC	-2	-5	0	1	-23
Cc1ccccc1NC(=O)Cc1nc(COC(=O)COc2cccc(C)c2C)cs1	12*	1	0	-11	13
Cc1cc(C(=O)N2CCC2(C)C(=O)Nc2cccc3c2CCCC3)nn1C (stereo not drawn)	0	-1	0	-4	-4
O=C(Oc1cc2oc(=O)cc(-c3ccccc3)c2cc1Cl)C1CCCCC1	i	-53	37*	i	-144
SMILES	PLC-gamma1 inh	ADAM17 inh	KLK7 zymogen act	PLC-beta3 inh	ADAM10 inh
CCOc1ccccc1NC(=S)NCc1cccn1C	9	3	0	-8	2
O=C(Nc1ccc2c(c1)OCCO2)C(c1ccncc1)n1c(=O)c(-c2cc3ccccc3[nH]2)nc2ccccc21 (stereo not drawn)	i	-89	-4	i	-193
COc1cccc(CNC(=O)Cn2cc([N+](=O)[O-])cn2)c1	1	-2	0	-6	2
CCOC(=O)Oc1ccc2c(=O)c(Oc3cc(C)cc(C)c3)coc2c1	i	-127.3	35.9*	i	-427.0
CC(c1c[nH]c2ccccc12)c1c[nH]c2ccc(Br)cc12 (stereo not drawn)	-4	0	0	-8	-3
CC1=NN(c2ccc(F)cc2)C(=O)C1C(c1cccc(O)c1)c1c(C)[nH]n(-c2ccc(F)cc2)c1=O (stereo not drawn)	18*	3	0	12*	8
O=C1C(=Cc2ccco2)CCC1=Cc1ccco1	11*	-6	0	-4	-12
CCOC(=O)NC(NC(=S)Nc1ccc(OCC)cc1)C(Cl)(Cl)Cl (stereo not drawn)	2	0	-1	0	-2
C#CCOCCOCCOCCNc1nc(N2CCN(C(=O)[C@H](CCC(=O)O)n3cc([C@@H](N)CC(N)=O)nn3)CC2)nc(N2CCN(C(=O)[C@H](CCC(=O)O)n3cc([C@@H](N)CC(N)=O)nn3)CC2)n1	-2	1	0	2	-12
Cc1ccc(S(=O)(=O)c2ccc([N+](=O)[O-])cn2)cc1	11*	0	0	6	7
Cc1ccc(NC(=O)c2cc(S(=O)(=O)NCCC3=CCCCC3)ccc2F)cc1F	2	10*	0	-1	25*
CCCCN1CC(O)=C(c2nc3ccccc3[nH]2)C1=N	-5	0	0	1	5
C[C@H]1CN([C@@H](C)CO)C(=O)c2cccc(NC(=O)Nc3ccc(C(F)(F)F)cc3)c2O[C@@H]1CN(C)S(=O)(=O)c1ccc(Cl)cc1	6	9.2*	1	-1	24*
Cc1ccc(Cl)cc1N1CCN(C(=O)CCCn2c(=O)c3cccn3c3cccnc32)CC1	10*	4	0	-6	-6
O=C1CSc2ccc(C(=O)Nc3cccc(S(=O)(=O)Nc4ccc(Br)cc4)c3)cc2N1	5	17*	0	-6	48*
CCN(CC)c1ccc(NC(=O)c2ccccc2)cc1S(=O)(=O)Nc1ccccc1OC	-4	9.4*	-1	-2	18
CO/N=C/c1ccc(N2CCN(C(=O)c3ccc(Cl)cc3Cl)CC2)c([N+](=O)[O-])c1	8	7	1	2	20*
Cc1oc2c(CN3CCOCC3)c(O)ccc2c(=O)c1-c1ccc(Br)cc1	-227	-154	11	-280	i
C=CCN1CCN(C(=O)c2cc3c(s2)CCC(CC)C3)CC1 (stereo not drawn)	9.7*	4	0	1	1
O=C(COC(=O)c1ccccc1C(=O)c1ccccc1)Nc1ccc(SC(F)F)cc1	-1	9.0*	-1	2	16
Cc1ccc(Oc2coc3cc(OC(=O)c4cccs4)ccc3c2=O)cc1	-471	-56	45*	-498	-209
